Experimental data from PubChem BioAssay AID588382 (National Center for Advancing Translational Sciences (NCATS), 2011).
In all, about 1,300 compounds went through this assay and about 150 (12%) were called active. About 30% were inconclusive and are not listed. The sample holds actives, similar compounds and a random draw of the others, so the mix is not that of the screen. Values without a mark were called inactive. The call rests on the fitted dose curve; in most records, active means well fitted cell-killing curve with a large enough effect; inconclusive means small, poorly fitted or top-dose-only effect, or effect the other way; inactive means flat fitted curve, though single readings scatter.

Assay: qHTS of small molecules that selectively kill Giardia lamblia: Hit Validation in HepG2 cytotox;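 further: compound exposure lasted overnight at 37 deg C; nearly all actives have a fitted effect of over 55% in size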;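 on activity change, negative = cytotoxicity: viability measured as cellular ATP by ATPLite luminescence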
Conditions: cell viability; Potency: HepG2 cytotoxicity; series mostly up to 38.3 µM; activity change, negative = cytotoxicity: at the top concentration
Procedure, shortened: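 HepG2 cells seeded and incubated overnight at 37 deg C, then 23 nL compound added by pintool and incubated overnight at 37 deg C. Viability read as ATP luminescence with ATPLite after 15 min at room temperature.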
On the % scale 0 is the no-effect control and ±100 the full control effect; potency means the concentration at half of the fitted maximal effect.

Row | SMILES | activity change, negative = cytotoxicity [%] | Potency
1 | Cc1ccc(OCc2ccc([N+](=O)[O-])cc2)c([N+](=O)[O-])n1 | 11.6 | –
2 | CC(=O)c1c(C)n([O-])c2ccc(C)cc2[n+]1=O | 6.07 | –
3 | O=C(COC(=O)c1ccccc1)Nc1ncc([N+](=O)[O-])s1 | 16.8 | –
4 | COc1ccccc1C1OC2=C(Nc3ccc([N+](=O)[O-])cc3N2)C1=O (stereo unspecified) | 5.53 | –
5 | Cc1c[n+]([O-])ccc1[N+](=O)[O-] | 1.35 | –
6 | CCC(=O)N1CCN(c2ccc(NC(=O)c3ccc([N+](=O)[O-])o3)cc2)CC1 | – | 11.7 µM (active)
7 | COc1cc(SC)ccc1C(=O)Nc1nc2ccccc2[nH]1 | – | 2.07 µM (active)
8 | Cc1ncc([N+](=O)[O-])n1CCOC(=O)NC(NCc1cccnc1)C(Cl)(Cl)Cl (stereo unspecified) | -2.24 | –
9 | Cc1ccc(CN=c2c([N+](=O)[O-])nn(-c3cccc(C)c3)n2O)cc1 | 9.21 | –
10 | Cc1cc(C(=O)COc2cccnc2[N+](=O)[O-])c(C)n1Cc1cccs1 | 0.566 | –
11 | COc1ccc(-n2nc([N+](=O)[O-])c(=NCCc3ccccc3)n2O)cc1 | 8.74 | –
12 | O=C(O)C=C(Br)Br | 23.8 | –
13 | CS(=O)(=O)N1CCN(c2ccc([N+](=O)[O-])c3cccnc23)CC1 | 12.2 | –
14 | Cc1onc(-c2ccccc2)c1C(=O)N/N=C/c1ccc([N+](=O)[O-])c(O)c1 | 18.6 | –
15 | N#CC1C=Cc2c(ccc3ccccc23)N1C(=O)c1ccccc1 (stereo unspecified) | 13.7 | –
16 | CCCSc1ccc2nc(NC(=O)OC)[nH]c2c1 | 4.95 | –
17 | Cc1ccc(CN=c2c([N+](=O)[O-])nn(-c3cccc(Cl)c3)n2O)cc1 | 20.9 | –
18 | CCOC(=O)C1=C(C)N=c2s/c(=C\c3ccc(O)c([N+](=O)[O-])c3)c(=O)n2C1c1ccccc1OC (stereo unspecified) | -5.81 | –
19 | O=C1C2C3C=CC(C3)C2C(=O)N1Nc1ccc([N+](=O)[O-])cc1[N+](=O)[O-] (stereo unspecified) | -9.27 | –
20 | Cc1nc2c(o1)C(=O)c1ccccc1C2=Nc1ccccc1 | – | 4.65 µM (active)
21 | O=C(Nc1ccc2c(c1)OCCO2)c1cc(-c2ccccn2)nc2ccc(Br)cc12 | -5.28 | –
22 | O=[N+]([O-])c1ccc(/C=N/Nc2nc(N3CCCC3)nc(N3CCCC3)n2)o1 | 27.3 | –
23 | O=C(Nc1ccc(Cl)cn1)c1ccccc1[N+](=O)[O-] | -0.045 | –
24 | O=c1c2c([N+](=O)[O-])cc([N+](=O)[O-])cc2nc2ccccn12 | 12.5 | –

Row | SMILES | activity change, negative = cytotoxicity [%] | Potency
25 | CCOC(=O)Cn1c(=NC(=O)c2ccc([N+](=O)[O-])s2)sc2ccccc21 | -12.7 | –
26 | Cc1ccc(C(=O)c2c3ccc([N+](=O)[O-])cc3[n+]([O-])n2CCCC(N)=O)cc1 | -12.8 | –
27 | CC(OC(=O)c1ccc([N+](=O)[O-])s1)C(=O)NC1CCCCC1C (stereo unspecified) | -1.99 | –
28 | Cc1ccc([C@@H]2CC=C(C(=O)O)[C@H](c3ccc(Cl)cc3)N2S(=O)(=O)c2ccc(C)cc2)cc1 | 8.99 | –
29 | O=c1[nH]cnc2ccc([N+](=O)[O-])cc12 | 17.7 | –
30 | O=[N+]([O-])c1ccc(CN2CCN(c3ccccc3Cl)CC2)o1 | 9.64 | –
31 | CC1CCN(c2c([N+](=O)[O-])nn(-c3ccc4c(c3)OCCO4)[n+]2[O-])CC1 | 0.373 | –
32 | COc1cc(C2CC(=O)Oc3cc(C)c(Cl)c(C)c32)cc(OC)c1OC (stereo unspecified) | 21.9 | –
33 | CC1(C)CC(N=c2cc(-c3ccccc3)oc3ccc(Cl)cc23)CC(C)(C)N1 | – | 8.26 µM (active)
34 | CCCc1ccc(-c2cc(C(=O)N/N=C/c3ccc([N+](=O)[O-])o3)c3ccccc3n2)cc1 | – | 3.29 µM (active)
35 | Cc1cnc([N+](=O)[O-])n1CCOC(=O)c1cccc(F)c1 | 15.1 | –
36 | O=C(Nc1ccc(N2CCN(C(=O)c3ccccc3)CC2)cc1)c1ccc([N+](=O)[O-])o1 | – | 4.65 µM (active)
37 | CCC(=O)N1CCN(c2ccccc2NC(=O)c2ccc([N+](=O)[O-])o2)CC1 | -5.48 | –
38 | CCOC(=O)C1CCN(c2ccc([N+](=O)[O-])c(C(C)=O)c2)CC1 | 16.6 | –
39 | O=C(c1ccc([N+](=O)[O-])o1)N1CCOCC1 | -15.8 | –
40 | O=C(Nc1ccc2oc(-c3ccncc3)nc2c1)c1ccc([N+](=O)[O-])o1 | – | 16.5 µM (active)
41 | O=C(O)c1cc2ccccc2c(N=Nc2cccnc2)c1O | 17.4 | –
42 | OCCSc1nc(-c2ccccc2)nc2ccc(F)cc12 | 12.9 | –
43 | CC(NC(=O)COc1cccnc1[N+](=O)[O-])c1ccc(F)cc1 (stereo unspecified) | 20.7 | –
44 | CC1=NN(c2nc3ccccc3[nH]2)C(=O)/C1=C/N(C)C | – | 0.927 µM (active)
45 | O=[N+]([O-])c1cn(-c2nc(-c3ccco3)cc(C(F)(F)F)n2)cn1 | 2.48 | –
46 | CC(=O)c1sc(NC(=O)c2ccc(C)c(C)c2)nc1C | -14.5 | –
47 | COc1ccc(C(=O)C(C)OC(=O)CNC(=O)C2CCCCC2)cc1 (stereo unspecified) | 22.2 | –
48 | O=C(COc1cccnc1[N+](=O)[O-])Nc1cc(S(=O)(=O)N2CCCCC2)ccc1Cl | 22 | –

Row | SMILES | activity change, negative = cytotoxicity [%] | Potency
49 | NC(=O)c1c(NC(=O)c2ccc([N+](=O)[O-])o2)sc2c1CCCC2 | – | 11.7 µM (active)
50 | O=C(Nc1ccc2oc(-c3cccnc3)nc2c1)c1ccc([N+](=O)[O-])o1 | – | 13.1 µM (active)
51 | CNN/C(N=Cc1ccc([N+](=O)[O-])s1)=N\S(=O)(=O)c1cc(C)c(Cl)cc1SCc1ccccc1 | -14.4 | –
52 | COC(=O)Nc1nc2ccc(C(=O)c3cccs3)cc2[nH]1 | 20.5 | –
53 | CCC(C)Nc1ccc(NC(C)CC)cc1 (stereo unspecified) | – | 0.165 µM (active)
54 | C=C1C=C(C)n2ncc(C(=O)Nc3ccc(C)cn3)c2N1 | -8.35 | –
55 | CCOc1cc([N+](=O)[O-])cc(/C=C2/NC(=O)N(Cc3ccccc3F)C2=O)c1O | 11.1 | –
56 | CC(NC(=O)COc1cccnc1[N+](=O)[O-])c1ccc(Cl)cc1 (stereo unspecified) | 1.74 | –
57 | COc1ccc(-n2nc([N+](=O)[O-])c(=NCCC3=CCCCC3)n2O)cc1 | 1.4 | –
58 | Cc1ccc(OCC(=O)Nc2ccc(C)c(F)c2)c([N+](=O)[O-])n1 | -7.99 | –
59 | O=C(COc1cccnc1[N+](=O)[O-])Nc1c(Cl)cccc1Cl | 5 | –
60 | CC1(C)Oc2cc3oc(-c4cc(O)cc(O)c4)cc3cc2CC1O (stereo unspecified) | – | 5.85 µM (active)
61 | CC12CCC(C(=O)Nc3ncc([N+](=O)[O-])s3)(OC1=O)C2(C)C (stereo unspecified) | -9.04 | –
62 | CC(=O)N1CCN(c2ccc(S(C)(=O)=O)cc2[N+](=O)[O-])CC1 | 14.8 | –
63 | CC1(C)CC2CC(C)(CN2S(=O)(=O)c2cccc(C(=O)O)c2)C1 (stereo unspecified) | -6.79 | –
64 | O=[N+]([O-])c1ccc(Oc2cccc(Br)c2)c2ccncc12 | 9.74 | –
65 | CC(=O)OCON[N+]([O-])=NC(C)C | 3.82 | –
66 | O=C(NCCO)c1ccc2c3n(nc2c1)-c1ccccc1CO3 | – | 2.93 µM (active)
67 | O=C(Nc1nc2c(Cl)cccc2s1)c1ccc([N+](=O)[O-])o1 | -7.01 | –
68 | COC(=O)Nc1nc2ccc(SC(C)C)cc2[nH]1 | 29 | –
69 | COc1ccc(-c2nc(NCCCN(C)C)c3ccccc3n2)cc1 | -24.3 | –
70 | COC1C(OC(=O)/C=C/C=C/C=C/C=C/C(=O)O)CCC2(CO2)C1C1(C)OC1CC=C(C)C (stereo unspecified) (tested in a mixture with another compound) | 21.4 | –
71 | O=[N+]([O-])c1ccc(/C=N/n2c(CO)nc3ccccc32)s1 | -18.8 | –
72 | COc1ccc(-c2nc3c(=O)n(C)c(=O)nc-3n(C)n2)cc1 | – | 1.85 µM (active)

Row | SMILES | activity change, negative = cytotoxicity [%] | Potency
73 | Cc1ccc(CN=c2c([N+](=O)[O-])nn(-c3ccc4c(c3)OCCO4)n2O)cc1 | 14 | –
74 | Brc1ccc(CNc2nc3ccccc3n2CCN2CCCCC2)cc1 | 12.6 | –
75 | Cc1ccc(S(=O)(=O)N2[C@@H](c3ccc(Cl)cc3)C(C(=O)O)=C[C@H]2CC2CCCC2)cc1 | 1.22 | –
76 | NC(=O)c1ccc(NC(=O)COc2ccc([N+](=O)[O-])cc2Cl)cc1 | 15.1 | –
77 | O=C(CC12CC3CC(CC(C3)C1)C2)N/N=C/c1ccc([N+](=O)[O-])o1 | – | 16.5 µM (active)
78 | Cc1nnc(SCc2ccc([N+](=O)[O-])cc2)[nH]c1=O | 13.3 | –
79 | O=C(Nc1ccc2[nH]ccc2c1)c1ccccc1 | – | 4.14 µM (active)
80 | COc1ccc(-n2c(C)cc(C(=O)COc3ccc(C)nc3[N+](=O)[O-])c2C)cc1 | 0.437 | –
81 | CCc1cccc(NC(=O)CCCSc2nc3ccccc3[nH]2)c1 | – | 16.5 µM (active)
82 | Cc1cccc(NC(=O)CN2C(=O)S/C(=C\c3ccc(O)c([N+](=O)[O-])c3)C2=O)c1 | 1.03 | –
83 | COc1ccc(C(=O)N(Cc2ccccc2)c2cccc(C)c2)cc1 | -1.63 | –
84 | O=[N+]([O-])c1cccc(-n2nnnc2CNCc2ccccc2)c1 | 4.65 | –
85 | Clc1ccc2oc(-c3ccccc3)cc(=NCCCN3CCOCC3)c2c1 | -1.78 | –
86 | O=[N+]([O-])c1nn(-c2ccc(Cl)cc2)n(O)c1=NCc1ccncc1 | 15.3 | –
87 | Cc1cc2[nH]c3c(c[n+](C)c4ccccc34)c2cc1C | – | 3.29 µM (active)
88 | O=C1NC(=O)/C(=C\c2ccc(Oc3ccc([N+](=O)[O-])cn3)cc2)S1 | -15.5 | –
89 | O=C(N/N=C\c1ccc([N+](=O)[O-])s1)c1cncc(Br)c1 | – | 7.36 µM (active)
90 | O=C(c1ccco1)N1CCN(c2c([N+](=O)[O-])nn(-c3cccc(Cl)c3)[n+]2[O-])CC1 | 20.3 | –
91 | O=[N+]([O-])c1ccc(-c2nc(C(Cl)Cl)c3ccccc3n2)cc1 | 16.9 | –
92 | OCCOCCNc1ncnc2c1c(-c1ccccc1)cn2-c1ccccc1 | 1.82 | –
93 | Cc1ccccc1N1CCN(Cc2ccc([N+](=O)[O-])o2)CC1 | -15.2 | –
94 | Cc1c(Cl)cccc1N=c1c([N+](=O)[O-])nn(-c2ccccc2)n1O | 11.6 | –
95 | CCCCCN=Cc1c(C)[nH]n(-c2nc3ccccc3s2)c1=O | – | 0.329 µM (active)
96 | COc1ccccc1-n1cc2c([N+](=O)[O-])cc([N+](=O)[O-])cc2n1 | 11.2 | –
